# RAD54 branch: inhibitors of human RAD54 branch migration | inhibition, % at 10.4 µM | 0.14% of 360,000 active | AID 602329 | Q92698 | RAD54 Holliday junction branch migration, FAM/BHQ fluorescence;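 active = mean normalized replicate activity at least 40 and at least half of replicates scoring 40 or more; inconclusive = only one of the two criteria met; inactive = mean below 40 and under half of replicates reaching 40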;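 note: inhibitors cause a drop in the FAM fluorescence signal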
# RAD52 anneal inh: blocks human RAD52 DNA annealing | inhibition, % at 18.7 µM | P43351 | AID 651710 | recombinant RAD52 DNA annealing, FRET fluorescence | 0.46% of 360,000 active;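 active = every replicate showing at least 50% inhibition; inconclusive = mean inhibition at least 50% but not in every replicate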
# Target sequence (P43351 whole entry, looked up): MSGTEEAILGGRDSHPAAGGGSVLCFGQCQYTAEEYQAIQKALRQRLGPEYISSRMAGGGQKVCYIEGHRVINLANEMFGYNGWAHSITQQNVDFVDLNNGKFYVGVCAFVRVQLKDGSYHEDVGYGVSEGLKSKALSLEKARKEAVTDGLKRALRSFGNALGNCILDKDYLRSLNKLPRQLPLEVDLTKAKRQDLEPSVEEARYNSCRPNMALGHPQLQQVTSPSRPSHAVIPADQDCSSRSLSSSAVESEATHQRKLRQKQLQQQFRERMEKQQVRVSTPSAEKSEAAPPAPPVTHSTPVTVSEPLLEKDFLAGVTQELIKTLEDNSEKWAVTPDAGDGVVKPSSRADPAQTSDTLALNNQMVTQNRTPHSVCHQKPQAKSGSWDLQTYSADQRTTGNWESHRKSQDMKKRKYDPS
# DENV2 CPE: inhibitors of DENV2 cytopathic effect | DENV2-infected cells, cytopathic effect rescue, plate reader | CPE inhibition, % at 9.99 µM | 1.7% of 350,000 active; in the data active = CPE inhibition above about 20%, passing the limit was not always enough; inconclusive = no clear call, values can overlap the other calls; tested in BHK-21 cells
# AF4-AF9 inh: MLL-AF4/AF9 protein interaction inhibition | 0.47% of 350,000 active | AlphaScreen, biotin-AF4 peptide binding to FLAG-AF9 | P42568 | AID 651704 | inhibition, % at 10 µM;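 active = every replicate reaching a set inhibition limit, whatever the replicate mean, cut at about 25% in these data; inconclusive = mean inhibition reaches that limit but some replicates miss it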
# GSIS activator: GLuc luminescence reporter in INS-1E cells, primary screen for activators of glucose-dependent secretion of insulin; 0.61% of 370,000 active; INS-1E GLuc reporter insulin secretion, 2-3 h; AID 743287; activation, % at 16.6 µM;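 active = lowest replicate activation of at least 40%, so every replicate reaches that level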
# dFosB act: enhances mouse delta FosB homodimer DNA binding | purified delta FosB, TAMRA-CDK5 oligo fluorescence polarization; percent of positive-control signal above neutral wells | activation, % at 25 µM | P13346 | AID 493131 | 0.99% of 340,000 active;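 active = mean activation above about 17%, with every replicate also reaching it, limit read from the data, passing the limit was not always enough; inconclusive = only one of the two conditions met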
# Numbers stand for hits; - = inactive; ? = inconclusive; . = no result given; ! = not confirmed by another sample. Only some compounds are listed: those with a hit (about 3.1% of all), similar ones and a draw of the others.
SMILES,RAD54 branch,RAD52 anneal inh,DENV2 CPE,AF4-AF9 inh,GSIS activator,dFosB act
Cc1ccc(NC(=O)CC2S/C(=N/N=C/c3c[nH]c4ccccc34)NC2=O)cc1 (stereo not drawn),-,.,.,.,59.9,-
O=C(Cn1nnc(-c2ccccc2)n1)N=Nc1c(O)[nH]c2ccccc12,.,.,.,.,93,-
COc1ccc(NC(=S)NCCCN2CCOCC2)cc1,.,-,-,-,.,-
Cc1ccccc1NC(=S)c1nc2ccccc2[nH]1,-,-,-,27.4,.,-
Cc1cccc[n+]1CC(=O)/C=C1\N(C)c2ccccc2C1(C)C,-,-,-,-,-,?
C[C@@H]1CN([C@@H](C)CO)C(=O)c2cc(NC(=O)c3ccccc3)ccc2O[C@@H](C)CCCCO[C@H]1CN(C)C(=O)c1ccncc1,-,-,-,-,-,.
COc1ccc(NC(=O)Nc2ccc3c(c2)C(=O)N([C@H](C)CO)C[C@@H](C)[C@H](CN(C)Cc2ccccc2)OCCCC[C@@H](C)O3)cc1,-,68.7,-,-,-,.
COc1ccc(CNC(=O)C[C@@H]2CC[C@H]3[C@H](COc4ccc(NC(C)=O)cc4C(=O)N3C)O2)cc1,-,-,-,-,-,.
CO[C@H]1CC[C@@H]2CCN(C)C(=O)C[C@@H](c3ccccc3)CN(C)C(=O)c3cccc(C#N)c3OC[C@@H]1O2,-,-,-,-,-,.
C[C@H](CO)N1C[C@H](C)[C@@H](CN(C)C(=O)Nc2ccc3c(c2)OCO3)Oc2ccc(NC(=O)Cn3cnnn3)cc2CC1=O,-,-,24,-,-,.
C[C@H](CO)N1C[C@H](C)[C@@H](CN(C)Cc2ccc(O)cc2)OCc2cnnn2CCCC1=O,-,-,41.9!,-,-,.
O=C(NCc1ccc(Cl)c(Cl)c1)c1cc(C2CCCCN2C(=O)OCCF)on1 (stereo not drawn),-,-,30,-,.,.
COC(=O)C1CCN(C2=C(NS(=O)(=O)c3ccc(Cl)cc3)C(=O)c3ccccc3C2=O)CC1,-,-,-,39,-,-
COc1ccc(CN(C)C[C@H]2Oc3c(NS(=O)(=O)c4ccc(C)cc4)cccc3C(=O)N([C@H](C)CO)C[C@@H]2C)cc1,-,-,31,-,-,.
Nc1nonc1-n1nnc(C(=O)N/N=C/c2ccccc2)c1CSc1ccc(Cl)cc1,.,.,.,.,-,-
Cc1ccc(F)c([C@H]2C3C=CCC(c4ccccc4)C3C(=O)N2Cc2ccccc2)c1 (stereo partly drawn),-,-,-,50,-,-
O=C(C[C@@H]1CC[C@H]2[C@@H](COC[C@@H](O)CN2S(=O)(=O)c2cccc(Cl)c2)O1)N1CCOCC1,-,-,24,-,-,.
COc1ccc(C#Cc2cnc3c(c2)C(=O)N([C@@H](C)CO)C[C@@H](C)[C@@H](CN(C)C(=O)CN(C)C)O3)cc1,-,-,-,-,-,.
COc1ccc(C#Cc2ccc([C@H]3[C@@H](CO)N4CCCCN(C(=O)c5ccncc5)C[C@@H]34)cc2)cc1,-,-,59.1,-,-,.
C/C=C/c1ccc2c(c1)O[C@H](CN(C)CC1CC1)[C@H](C)CN([C@H](C)CO)S2(=O)=O,.,.,.,.,-,.
O=C(OC1CCOC1=O)c1cc(-c2cccs2)nc2ccccc12 (stereo not drawn),-,-,.,-,59,-
C[C@H](O)C#Cc1ccc([C@H]2[C@@H](CO)N3CCCCN(C(=O)c4ccncc4)C[C@@H]23)cc1,-,-,-,-,-,.
CS(=O)(=O)N1CCCCN2[C@H](C1)[C@H](c1ccc(C3=CCCC3)cc1)[C@@H]2CO,-,.,-,.,-,.
C[C@@H]1CN([C@@H](C)CO)S(=O)(=O)c2ccc(-c3ccncc3)cc2O[C@H]1CN(C)C(=O)c1ccc2c(c1)OCO2,-,-,-,-,-,.
CC[n+]1c(/C=C/c2c[nH]c3ccccc23)ccc2cc(C)ccc21,.,-,-,26.4,-,-
COc1ccc(OCc2n(CC(=O)OC3CC(C)CCC3C(C)C)c3ccccc3[n+]2C)cc1 (stereo not drawn),-,-,-,?,271.2,-
CC=Cc1ccc2n(c1=O)C[C@@H]1[C@@H](CO)[C@H](C(=O)N3CCN(C)CC3)N(Cc3ccccc3OC)[C@H]21 (mixture of isomers),-,-,-,-,-,.
O=C(c1cnccn1)N1CC[C@@H]2[C@H](CO)Nc3ccc(-c4ccccc4F)cc3[C@@H]21,-,-,?,-,-,.
Cc1ccc(S(=O)(=O)N2CCCCC2)cc1NC(=O)c1cc(=O)[nH]c2ccccc12,-,-,77.3,-,-,-
CCN1CCc2c(sc(NC(=O)c3ccc(S(=O)(=O)N4CCOCC4)cc3)c2C(N)=O)C1,-,-,-,-,-,-

# Assay outcomes as filed in PubChem.
